PTPN22 inh 2 – inhibitors of human LYP (PTPN22) phosphatase; Q9Y2R2; AID 640; recombinant LYP catalytic domain, DiFMUP fluorescence; hit rate 0.21% among 96,000; inhibition, % at 2 µM;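 active = inhibition at 2 µM at or above a set limit, the screen mean plus 3 SD, cut at about 24% in these data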
sEH inhibitor – blocks human soluble epoxide hydrolase activity; P34913; recombinant human sEH enzymatic activity assay; inhibition, % at 2 µM; hit rate 0.34% among 91,000; AID 707; in the data active = inhibition above about 80%
Target sequence (P34913 whole entry, looked up): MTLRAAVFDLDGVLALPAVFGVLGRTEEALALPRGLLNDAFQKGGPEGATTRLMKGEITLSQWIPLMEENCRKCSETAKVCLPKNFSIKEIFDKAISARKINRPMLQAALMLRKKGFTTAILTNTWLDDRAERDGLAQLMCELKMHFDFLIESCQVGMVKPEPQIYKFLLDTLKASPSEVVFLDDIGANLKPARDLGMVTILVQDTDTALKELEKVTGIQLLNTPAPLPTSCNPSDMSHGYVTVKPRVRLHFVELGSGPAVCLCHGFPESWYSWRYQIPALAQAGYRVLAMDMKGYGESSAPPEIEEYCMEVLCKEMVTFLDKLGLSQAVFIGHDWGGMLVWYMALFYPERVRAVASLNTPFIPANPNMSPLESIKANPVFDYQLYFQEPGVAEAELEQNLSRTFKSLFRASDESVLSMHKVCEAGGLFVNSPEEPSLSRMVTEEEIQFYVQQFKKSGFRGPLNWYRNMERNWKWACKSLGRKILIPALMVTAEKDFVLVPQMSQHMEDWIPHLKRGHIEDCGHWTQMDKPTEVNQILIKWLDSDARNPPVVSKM
Measles CPE – protection of cells from measles virus | Measles virus-infected cells, CPE protection, absorbance | protection (pct of control), % at 4 µM | hit rate 1.5% among 140,000 | AID 841; in the data active = protection mostly above about 24%, no sharp cut-off; inactive = mostly below about 26%
sEH activator – soluble epoxide hydrolase (human) activation; P34913; purified human sEH enzymatic activity, activator screen; activation, % at 2 µM; hit rate 0.04% among 91,000; AID 717; in the data active = activation above about 37%
LYP act – LYP (human) phosphatase activation | Q9Y2R2 | recombinant LYP, DiFMUP fluorescence; 0 = plate median, 100 = signal doubled | activation, % at 2 µM | hit rate 0.11% among 96,000 | AID 697;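 active = activation at 2 µM above a set limit, the mean plus 5 SD, cut at about 37% in these data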
A number is an active result; . = inactive; / = no result shown. In the library only some 1.7% were active in any assay of this set; here they are far more common.

SMILES | PTPN22 inh 2 | sEH inhibitor | Measles CPE | sEH activator | LYP act
c1ccc2ncc(-n3cnnn3)cc2c1 | . | . | 38 | . | .
O=C(CSc1nnc2scc(-c3ccccc3)n12)Nc1nsc(-c2ccc(Cl)cc2)n1 | 26 | . | / | . | .
Cc1ccc(-c2nc3n(n2)Cc2ccccc2-3)cc1 | . | . | . | . | .
CCCCCCC(C)NC(=S)Nc1cc(S(=O)(=O)N(C)C)ccc1C (stereo unspecified) | / | / | . | / | /
CCOC(=O)C(CC)Sc1nnc(COc2ccc(C)cc2)n1-c1ccccc1 (stereo unspecified) | . | . | 27.7 | . | .
Cc1ccc(Oc2cnc3ccccc3n2)cc1 | . | . | 67 | . | .
CCCN1C2=NCCN2c2ccccc21 | . | . | 45.5 | . | .
CC(=O)c1c(C)[nH]c(C(=O)OCC(=O)N2c3ccccc3NC(=O)C2(C)C)c1C | / | / | . | / | /
Cc1ccc(C(=O)N2NC(c3ccccc3F)C3C(=O)N(c4cccc(C)c4)C(=O)C32)cc1 (stereo unspecified) | / | / | . | / | /
Cn1ccc(C(=O)Nc2ccc(Br)cc2Br)n1 | / | / | . | / | /
Cc1nnc(N(Cc2ccco2)C(=O)c2cccc(C#N)c2)s1 | . | . | . | . | .
CS(=O)(=O)N1CCc2cc(-c3csc(NC(=O)Cc4cccs4)n3)ccc21 | . | . | 101 | . | .
Cc1nn(-c2ccccc2)c(Cl)c1C(=O)N(C)c1nc(-c2ccc(F)cc2)cs1 | / | / | . | / | /
CC(=O)Nc1cccc(Oc2ncnc3scc(-c4ccc(C(C)C)cc4)c23)c1 | / | / | 60 | / | /
CCN(CC)C(=O)Nc1c(C)n(C)n(-c2ccccc2)c1=O | . | . | . | . | .
O=C(/C=C/c1cccc(OCc2ccccc2)c1)c1cccnc1 | / | / | . | / | /
Clc1ccccc1-c1nnc2sc(-c3ccco3)nn12 | . | . | . | . | .
O=C(c1cc(-c2ccco2)on1)N1CCc2ccccc2C1 | . | / | 69 | / | .
O=C(Nc1ccc(Cl)c(C(F)(F)F)c1)C1CCCN(S(=O)(=O)c2cnc[nH]2)C1 (stereo unspecified) | . | 92 | . | . | .
CC1CC(C)CN(C(=O)COC(=O)CCc2nc3ccccc3c(=O)[nH]2)C1 (stereo unspecified) | / | / | . | / | /
COc1ccc(C(=O)Oc2c(C)occc2=O)cc1OC | . | / | 48 | / | .
O=C(Cc1cnn(-c2ccccc2)c1)c1ccc(O)c(O)c1O | 29 | . | . | . | .
O=C(CSc1nnc(-c2cccs2)n1-c1cccc(Cl)c1)c1cccc2c1OCCO2 | 25 | . | . | . | .
O=C(Nc1cccc2ccccc12)c1ccc(OC(=S)N2CCOCC2)cc1 | . | 87.7 | 109.2 | . | .
CCn1c(C(=O)N2CCCC(C(=O)NCCCc3ccccc3)C2)cc2sccc21 (stereo unspecified) | . | 94 | . | . | .
SMILES | PTPN22 inh 2 | sEH inhibitor | Measles CPE | sEH activator | LYP act
COc1ccc(CCC(N)=O)cc1OC | . | . | 27 | . | .
CN(Cc1ccc(F)cc1)C(=O)COc1ccccc1-c1ccccc1 | / | / | . | / | /
O=C1c2ccccc2C(=O)N1OCc1ccccc1 | . | . | . | . | .
CCOC(=O)c1c2ccc(OCC(=O)N/N=C/c3ccc(C)cc3)cc2n2ccccc12 | 24 | . | . | . | .
COc1ccc(C(=O)Nc2nc(C)c(C(=O)N(C)C)s2)cc1OC | . | . | 35.4 | . | .
Cc1ccc(NC(=O)c2nc[nH]c2C(=O)Nc2ccc(C)cc2)cc1 | . | . | 59 | . | .
CCN(Cc1ccccc1)C(=O)Cn1cnc2c1c(=O)n(C)c(=O)n2C | . | / | . | / | .
Cc1cc(C)c(S(=O)(=O)N2CCCOC2CNC(=O)C(=O)NCCc2c[nH]c3ccccc23)c(C)c1 (stereo unspecified) | / | / | . | / | /
CC(=O)Nc1ccc(Sc2ncnc3scc(-c4ccccc4)c23)cc1 | / | / | . | / | /
O=C(Nc1nc(-c2ccc(Oc3ccccc3)cc2)cs1)C1=COCCO1 | / | / | . | / | /
COc1ccc2oc(=O)c(C(C)=O)cc2c1 | . | . | 42.0 | . | .
COc1ccc(NC(=O)C2C(=O)NC3(C)CC2c2ccccc2O3)cc1 (stereo unspecified) | . | . | . | . | .
Cc1ccc2c(c1)nnn2C1CCN(C(=O)C23CC4CC(CC(C4)C2)C3)CC1 | . | . | . | . | .
Cc1nc(C)c(-c2nnc(-c3ccc(C(C)(C)C)cc3)o2)cc1C(=O)NN | / | / | . | / | /
CCOC(=O)c1sc(NC(=O)c2ccc(C)s2)cc1C | . | 87 | . | . | .
CSc1ccccc1OC1CCN(Cc2ccccc2)CC1 | / | / | . | / | /
Cc1ccc(C(=O)N/C(=C\c2sccc2C)C(=O)NCc2ccco2)cc1 | . | . | 61 | . | .
CC1CCCC(C)N1C(=O)CSc1nnc(NC(=O)Cc2cccs2)s1 (stereo unspecified) | . | . | 46 | . | .
COc1ccc2[nH]c(=O)c(CN(CCN(C)C)C(=O)NCc3ccccc3)cc2c1 | . | . | . | . | .
C=CCNC(=O)c1ccccc1NC(=O)Cc1ccccc1[N+](=O)[O-] | / | / | . | / | /
COc1ccc(-c2cc(C(=O)OC(C)C(=O)Nc3c(C)n(C)n(-c4ccccc4)c3=O)c3ccccc3n2)cc1 (stereo unspecified) | / | / | . | / | /
O=C(c1ccc(S(=O)(=O)N2CCCCC2)cc1)N1CCN(c2ccccc2)CC1 | . | . | . | . | .
Cc1ccc(C(=O)N/C(=C\c2cccs2)C(=O)NCc2ccncc2)cc1 | . | . | 47 | . | .
CCN(CC)S(=O)(=O)c1cccc(C(=O)N2CC(O)CC2C(=O)O)c1 (stereo unspecified) | . | . | 28 | . | .
CCOC(=O)c1c(NC(=O)CSC2=NN3CCCC(=O)N=C3S2)sc2c1CCCCC2 | / | / | . | / | /
SMILES | PTPN22 inh 2 | sEH inhibitor | Measles CPE | sEH activator | LYP act
O=C(NCc1ccccc1F)c1ccc(S(=O)(=O)Nc2cccc(C(F)(F)F)c2)cc1 | / | / | 31 | / | /
O=C(N/N=C/c1cccs1)c1ccccn1 | . | . | 42 | . | .
O=C1CCCc2oc3ccc(O)cc3c21 | . | . | . | . | .
COc1ccccc1C(=O)N/N=C/c1ccc(Cl)s1 | / | / | . | / | /
C/C(=N\NC(=O)c1ccc(=O)[nH]n1)c1cccnc1 | / | / | . | / | /
O=C(NNCC(O)COc1ccccc1)c1ccccc1 (stereo unspecified) | / | / | 49.0 | / | /
CCC(C)c1ccc(NC(=O)C2CCN(c3ccc(C(F)(F)F)cn3)CC2)cc1 (stereo unspecified) | / | / | . | / | /
Cc1ccc(C(=O)N/C(=C\c2cccs2)C(=O)NCCCn2ccnc2)cc1 | / | / | . | / | /
O=S(=O)([O-])CCC[n+]1c(SCCCS(=O)(=O)O)sc2ccc(Cl)cc21 | / | / | 35 | / | /
CCCN1C2=NCCCN2c2ccccc21 | . | . | . | . | .
CCC/C=N/NC(=O)c1[nH]c2c([N+](=O)[O-])cccc2c1C | / | / | . | / | /
Cc1noc(C)c1COC(=O)Cc1ccc(Cl)c(Cl)c1 | . | . | 39.7 | . | .
COc1ccc(-c2nc(N3CCOCC3)nc3n[nH]c(N)c23)cc1 | / | / | 27.8 | / | /
CCCn1c(SCC(=O)Nc2nc(C)c(C(=O)OC)s2)nnc1C(C)C | . | . | 31 | . | .

Screens as filed in PubChem BioAssay.
